Measurements reported in PubChem BioAssay (NCATS).
“And” between values parts separate entries of the source, which are not always exact repeats. Equal values may be shown once. Results filed as inconclusive are left out. The source made the active and inactive calls. Unless noted, the call rests on the fitted dose curve; in most records, active means well fitted curve in the direction sought with a large enough effect; inconclusive means small, poorly fitted or top-dose-only effect, or another doubt; inactive means no such curve, though single readings can be large; an effect the other way counts as inactive or inconclusive.

What was measured:
[1] = Cell Viability - MRC5 (AID 434; calls by dose curve;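 further: potency means the concentration at half of the fitted maximal effect; potency reflects cytotoxicity seen as loss of intracellular ATP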); details: MRC5 lung fibroblast viability, qHTS
In short: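 MRC5 normal human lung fibroblasts, 1500 cells/well, exposed to compound for 40 hr at 37 C. Cellular ATP was read by CellTiter-Glo luminescence; data normalized to DMSO and 100 uM tamoxifen, with AC50 from Hill fits.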

[2] = Cell Viability - HUV-EC-C (AID 542); details: HUV-EC-C endothelial cell viability, qHTS; series mostly up to 92.2 µM; further: on the % scale 0 is the no-effect control and ±100 the full control effect; nearly all actives have a fitted effect of over 35% in size
In short: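 HUV-EC-C human vascular endothelial cells, 1000/well, exposed to compound for 40 hr at 37 °C in complete medium. Intracellular ATP was read by CellTiter-Glo luminescence. AC50 came from Hill-equation fits of concentration-response data.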

[3] = Cellular Toxicity (caspase-3) HepG2 (AID 654); details: HepG2 caspase-3 activation, luminescence; series mostly up to 92.2 µM;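 further: cells exposed to compound for 16 hours before reading; 0% = DMSO alone and 100% = caspase signal from 100 µM tamoxifen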
In short: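 HepG2 cells (1500/well) were treated 16 h at 37 °C in complete medium, then caspase 3/7 activity was read by Caspase-Glo luminescence. Data were normalized to DMSO and 100 uM tamoxifen; AC50 came from Hill-equation fits of qHTS concentration-response.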

[4] = Cellular Toxicity (caspase-3) HUV-EC-C (AID 656); details: HUV-EC-C cells, caspase-3 activation (apoptosis); series mostly up to 92.2 µM
In short: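 qHTS; HUV-EC-C, 1000 cells/well; 5 hr settle, 16 hr cmpd, 37°C; Caspase-Glo 3/7, 20 min RT; luminescence. Norm: DMSO = 0%, tamoxifen 100 uM = 100%. Hill-fit AC50.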

[5] = Cellular Toxicity (caspase-3) SHSY5Y (AID 657); details: SH-SY5Y caspase-3 activation; series mostly up to 91.7 µM
In short: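 qHTS, SH-SY5Y, 1500 cells/well, 5 h pre-incubation 37 °C; compound 16 h 37 °C; Caspase-Glo 3/7 1 h RT; luminescence. Norm.: DMSO = 0, 10 uM staurosporine = 100%. Hill fit → AC50.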

[6] = Cellular Toxicity (caspase-3) Mesangial (AID 660); details: mesangial cells, normalized: DMSO 0%, 100 µM tamoxifen 100%; series mostly up to 91.7 µM
In short: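 Human renal glomerular mesangial cells, 1000/well, 5 h at 37 C before 16 h compound treatment. Caspase-Glo 3/7 luminescence after 20 min; normalized to DMSO and 100 uM tamoxifen, AC50 from Hill fit.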

[7] = Cellular Toxicity (caspase-3) SK-N-SH (AID 661); details: SK-N-SH caspase-3 activation, qHTS, DMSO as zero, staurosporine as full; series mostly up to 91.7 µM
In short: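 Human SK-N-SH neuroblastoma cells, 1500/well, were exposed to compounds for 16 hours at 37 °C. Caspase-Glo 3/7 luminescence was normalized to DMSO (basal) and 10 uM staurosporine (100%), and AC50 came from a Hill fit.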

[8] = Cellular Toxicity (caspase-3) H-4-II-E (AID 663); details: H-4-II-E rat hepatoma; Potency: caspase-3 activation; series mostly up to 92.2 µM;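 further: cells exposed to compound for 16 hr before readout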
In short: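 Rat hepatoma H-4-II-E cells (1500/well) plated 5 hr, then exposed to compound titrations for 16 hr at 37 °C. Caspase-Glo 3/7 luminescence read after 20 min at RT; data normalized to DMSO and 100 uM tamoxifen, AC50 from Hill fits.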

[9] = Cellular Toxicity (caspase-3) N2a (AID 665); details: N2a cells, luminescence, normalized: DMSO 0%, 10 µM staurosporine 100%; series mostly up to 92.2 µM;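 further: compound exposure lasted 16 h at 37 °C before readout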
In short: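 Mouse N2a neuroblastoma cells, 1500 per well, treated 16 h at 37 °C in complete medium; caspase-3/7 activity by Caspase-Glo luminescence after 1 h. Normalized to DMSO and 10 uM staurosporine; AC50 from Hill fits.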

[10] = Cellular Toxicity (caspase-3) NIH 3T3 (AID 666); details: NIH 3T3 caspase-3 activation, apoptosis/toxicity, 0% DMSO, 100% is 100 µM tamoxifen; series mostly up to 92.2 µM;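 further: caspase signal read after 16 h compound exposure; 0% = DMSO basal and 100% = 100 µM tamoxifen stimulation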
In short: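 Mouse NIH 3T3 fibroblasts (1000/well) treated 16 h at 37 C; caspase-3/7 activity measured by Caspase-Glo 3/7 luminescence after 20 min. Normalized to DMSO and 100 uM tamoxifen; AC50 from Hill fits.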

[11] = Cellular Toxicity (caspase-3) Renal Proximal Tubule (AID 667); details: renal proximal tubule cells, primary cells freshly taken from rat; Potency: caspase-3 activation; series mostly up to 91.7 µM;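 further: cells exposed to compound for 16 hours at 37 °C before detection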
In short: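 AC50 derived by standard Hill fit of concentration-response data, normalized between DMSO basal and 10 uM staurosporine as 100% stimulation. Cells: primary rat kidney proximal tubule, 16 h treatment at 37 °C.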

[12] = MultiTox-Fluor Cytotoxicity Assay - LYMP1-001 - Dead Cells (AID 946); details: LYMP1-001 lymphoblastoid cells, dead-cell protease fluorescence; series mostly up to 92.2 µM;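 further: 0% = DMSO and 100% = tetraoctylammonium bromide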
In short: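 LYMP1-001 lymphoblastoid cells (2500/well) treated 16 h at 37 C. Dead-cell protease cleavage of bis-AAF-R110 read at Ex/Em 485/520. Normalized to DMSO and 15 uM tetraoctylammonium bromide; AC50 from Hill fits.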

[13] = MultiTox-Fluor Cytotoxicity Assay - LYMP1-003 - Dead Cells (AID 961); details: LYMP1-003 lymphoblastoid cells, dead-cell protease fluorescence; series mostly up to 92.2 µM;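 further: 0% = DMSO and 100% = tetraoctylammonium bromide; nearly all actives have a fitted effect of over 70% in size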
In short: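 LYMP1-003 human lymphoblastoid cells (2500/well) exposed to compound 16 h at 37 C in complete medium; dead-cell protease read with bis-AAF-R110 fluorescence (Ex/Em 485/520) after 60 min at room temperature. Normalized to DMSO and 15 uM tetraoctylammonium bromide; AC50 from Hill fit.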

[14] = MultiTox-Fluor Cytotoxicity Assay - LYMP1-003 - Live Cells (AID 962); details: LYMP1-003 lymphoblastoid cells, MultiTox-Fluor live-cell protease fluorescence; series mostly up to 92.2 µM;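 further: 0% = DMSO only and full loss = 92 µM tetraoctylammonium bromide; cytotoxic hits lower the live-cell protease signal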
In short: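 LYMP1-003 lymphoblastoid cells, 2500/well in complete medium, treated 16 h at 37 C; live-cell protease cleavage of GF-AFC read by fluorescence (Ex/Em 405/510) after 60 min reagent; AC50 from Hill fits of concentration-response.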

[15] = Cell Viability - LYMP1-003 - Assay at 24 hr (AID 963); details: LYMP1-003 lymphoblastoid cell viability; series mostly up to 92.2 µM;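 further: plate controls were DMSO only for no effect and tetraoctylammonium bromide positive control for full effect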
In short: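 Human lymphoblastoid LYMP1-003 cells, 2500/well, treated 24 h at 37 C in complete medium. Viability read as intracellular ATP by CellTiter-Glo luminescence after 30 min at room temperature; AC50 from Hill-equation fits of qHTS concentration-response.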

[16] = Cell Viability - LYMP1-002 - Assay at 24 hr (AID 993); details: LYMP1-002 lymphoblastoid cells viability; series mostly up to 92.2 µM; further: on the % scale 0 is the no-effect control and ±100 the full control effect
In short: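 Human lymphoblastoid LYMP1-002 cells (2500/well) treated 24 h at 37 °C; viability as intracellular ATP by CellTiter-Glo luminescence. Tetraoctylammonium bromide as positive control; AC50 from Hill-equation fits of qHTS concentration-response.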

[17] = qHTS Assay for Identification of Small Molecule Inducers of Hypoxia Response (AID 2120; active means well fitted curve in the direction sought with a large enough effect in the signal ratio, with a control signal flat, not every such curve was filed as active; the % refers to the signal ratio; further: 0% is about no effect); details: hypoxia response reporter cells, beta-lactamase ratio readout; series mostly up to 104 µM
In short: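 HRE-bla ME-180 cells in Opti-MEM with 0.5% dialyzed FBS, pre-plated 4-5 h, then compound titration for 17 h at 37 degrees Celsius. CCF4 loaded 2.5 h at room temperature; 460/530 nm ratio gave %Activity and AC50 for induction.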

[18] = target: Peroxisome proliferator-activated receptor alpha (Homo sapiens) (UniProt Q07869); test: qHTS assay for small molecule agonists of the peroxisome proliferator-activated receptor alpha (PPARalpha) signaling pathway (AID 651778); details: PathHunter PPARalpha complementation, chemiluminescence, 6 h; max response: hits give high values; further: % of control where 0% means no effect
Sequence of Peroxisome proliferator-activated receptor alpha (Homo sapiens) (Q07869 whole entry, looked up, the tested form may be a part): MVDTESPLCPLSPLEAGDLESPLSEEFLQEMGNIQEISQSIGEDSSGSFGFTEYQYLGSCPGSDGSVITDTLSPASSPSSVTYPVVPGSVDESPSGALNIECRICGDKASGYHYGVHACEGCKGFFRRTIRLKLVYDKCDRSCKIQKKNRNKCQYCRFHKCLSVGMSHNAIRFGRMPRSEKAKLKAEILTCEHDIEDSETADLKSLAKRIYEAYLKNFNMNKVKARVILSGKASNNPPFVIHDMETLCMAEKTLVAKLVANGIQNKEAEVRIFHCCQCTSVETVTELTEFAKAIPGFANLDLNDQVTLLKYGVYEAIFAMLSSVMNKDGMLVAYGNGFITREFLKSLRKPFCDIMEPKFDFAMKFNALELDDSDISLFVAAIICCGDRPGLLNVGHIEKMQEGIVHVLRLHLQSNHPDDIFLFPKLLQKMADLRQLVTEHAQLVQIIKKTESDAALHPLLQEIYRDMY
In short: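 Enzyme-fragment complementation assay in which ligand-bound PPARalpha translocates and forms an active enzyme that generates chemiluminescence. Cells were plated overnight, exposed to compound for 6 hr at 37 C, and then given detection reagent for 60 min at room temperature.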

[19] = qHTS assay for small molecule agonists of the antioxidant response element (ARE) signaling pathway measured by Nrf2-dependant transcriptional activity - cell viability counter screen (AID 720653; active means well fitted curve in the direction sought with a large enough effect in the repeat runs; an effect the other way counts as inactive or inconclusive; further: on the % scale 0 is the no-effect control and ±100 the full control effect); details: ARE-bla HepG2 viability, CellTiter-Glo ATP luminescence, 16 h; max response: hits give low values
In short: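 ARE-bla HepG2 cells treated with compounds for 16 h at 37C; this counter screen measures viability as intracellular ATP by CellTiter-Glo luminescence after 30 min at room temperature.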

[20] = qHTS assay for cell viability of the p53RE-bla HCT-116 cell line (AID 743292); details: p53RE-bla HCT-116 viability, ATP luminescence, 16 h; series mostly up to 95 µM; further: on the % scale 0 is the no-effect control and ±100 the full control effect; nearly all actives have a fitted effect of over 55% in size
In short: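 ATP-based luminescent viability (CellTiter-Glo, 30 min RT) after 16 h compound treatment at 37 C of p53RE-bla HCT-116 cells, seeded at 4,000 cells/well and rested 5 h before dosing.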

CCCCC(CC)COCCCN (stereo not given)
inactive: Potency [1] > 92 µM | Potency [2] | Potency [3] | Potency [4] | Potency [5] | outcome [6] | outcome [7] | Potency [8] | outcome [9] | outcome [10] | Potency [11] | Potency [12] | Potency [13] | Potency [14] | Potency [15] | Potency [16] | Potency [17] | max response [18] -9.53% | max response [19] -14.9% | Potency [20]

CCOC(=O)C1OC1c1ccccc1 (stereo not given)
inactive: Potency [1] > 92 µM | Potency [2] | Potency [3] | Potency [4] | Potency [5] | outcome [6] | outcome [7] | Potency [8] | outcome [9] | outcome [10] | Potency [11] | Potency [12] | Potency [13] | Potency [14] | Potency [15] | Potency [16] | Potency [17] | max response [18] -1.32% | max response [19] 8.37% | Potency [20]

c1ccc2ncccc2c1
inactive: Potency [1] > 92 µM | Potency [2] | Potency [3] | Potency [4] | Potency [5] | outcome [6] | outcome [7] | Potency [8] | outcome [9] | outcome [10] | Potency [11] | Potency [12] | Potency [13] | Potency [14] | Potency [15] | Potency [16] | Potency [17] | max response [18] -2.05% | max response [19] 0.928% | Potency [20]

CC(=O)OCc1ccc2c(c1)OCO2
inactive: Potency [1] > 92 µM | Potency [2] | Potency [3] | Potency [4] | Potency [5] | outcome [6] | outcome [7] | Potency [8] | outcome [9] | outcome [10] | Potency [11] | Potency [12] | Potency [13] | Potency [14] | Potency [15] | Potency [16] | Potency [17] | max response [18] -4.72% | max response [19] -6.13% | Potency [20]

OCC(CO)(CBr)CBr
inactive: Potency [1] > 92 µM | Potency [2] | Potency [3] | Potency [4] | Potency [5] | outcome [6] | outcome [7] | Potency [8] | outcome [9] | outcome [10] | Potency [11] | Potency [12] | Potency [13] | Potency [14] | Potency [15] | Potency [16] | Potency [17] | max response [18] -0.558% and -3.38% | max response [19] 9.25% and 7.51% | Potency [20]

C1CCCNCC1
inactive: Potency [1] > 92 µM | Potency [2] | Potency [3] | Potency [4] | Potency [5] | outcome [6] | outcome [7] | Potency [8] | outcome [9] | outcome [10] | Potency [11] | Potency [12] | Potency [13] | Potency [14] | Potency [15] | Potency [16] | Potency [17] | max response [18] 0.101% | max response [19] -5.98% | Potency [20]

Cc1ccc(C(=O)O)cc1[N+](=O)[O-]
inactive: Potency [1] > 92 µM | Potency [2] | Potency [3] | Potency [4] | Potency [5] | outcome [6] | outcome [7] | Potency [8] | outcome [9] | outcome [10] | Potency [11] | Potency [12] | Potency [13] | Potency [14] | Potency [15] | Potency [16] | Potency [17] | max response [18] -2.73% | max response [19] -1.34% | Potency [20]
